Bioassay records deposited in PubChem BioAssay by National Center for Advancing Translational Sciences (NCATS).
Sampled rows, rich in hits. Any-hit rate of the full collection: about 12%.
BAZ2B block – BAZ2B (human) inhibition; Potency, µM (series often up to 114 µM), without a hit: at the highest dose activity change, negative = inhibition, most hits filed as inhibitors; 360,000 tested, 4.4% active; AlphaScreen BAZ2B-H3K14Ac peptide displacement; AID 504333; Q9UIF8; also: % is scaled to controls: 0 for no effect and ±100 for the full control effect; nearly all actives have a fitted effect of over 60% in size
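Inhibition is scored as reduced AlphaScreen emission. The BAZ2B/b-H3(5-23)K14Ac complex (50 nM each) in PBS pH 7.4, 0.01% Tween-20 meets compound (up to 110 uM) for 30 min at RT before bead addition.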
Sfp inh – blocks B. subtilis Sfp PPTase activity | Q9F4F7 | Biochemical Sfp PPTase activity, qHTS | Potency, µM, for the others: largest response in the series, negative = inhibition, hits mostly inhibitors | 310,000 tested, 3.5% active | AID 1490;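 also: the enzyme is Sfp with the accession as filed and its product quenches rhodamine fluorescence; 0% = enzyme reaction without inhibitor and -100% = no enzyme wells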
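Compounds were incubated with enzyme (final 15 nM) for 15 min at room temperature before substrate addition started the reaction. Fluorescence at 525 nm excitation, 598 nm emission was recorded immediately and after 30 minutes.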
JMJD2A Tudor – JMJD2A Tudor domain (human) inhibition | AlphaScreen JMJD2A-Tudor / H3K4me3 peptide binding | Potency, µM (top dose mostly 114 µM), inactives show top-dose activity change, negative = inhibition, usual class: inhibitors | 390,000 tested, 4.4% active | AID 504339; also: % is scaled to controls: 0 for no effect and ±100 for the full control effect; nearly all actives have a fitted effect of over 50% in size
HP1b chromo inh – inhibitors of HP1-beta chromodomain binding to methylated histone tails; P83916; AlphaScreen HP1-beta / biotin-H3K9me3 peptide binding; Potency, µM (titrated, usually from 114 µM), for the others: at the highest dose activity change, negative = inhibition, actives largely listed as inhibitors; 390,000 tested, 0.56% active; AID 540317; also: nearly all actives have a fitted effect of over 70% in size
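Compound inhibition of the preformed complex between 50 nM HP1-beta and 50 nM biotinylated H3K9me3 peptide was read by AlphaScreen. Buffer was PBS pH 7.4 with 0.01% Tween-20. Incubations ran 30 min at room temperature, with 10 ug/mL donor/acceptor beads.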
G9a inh – inhibitors of human histone lysine methyltransferase G9a. Q96KQ7. G9a H3K9 monomethylation, AlphaScreen, 2 h. Potency, µM (doses to about 102 µM), without a hit: at the top dose activity, negative = inhibition, hits mostly inhibitors. 350,000 tested, 8.8% active; also: % is scaled to controls: 0 for no effect and ±100 for the full control effect; nearly all actives have a fitted effect of over 75% in size
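AlphaScreen detection with an anti-monomethyl H3K9 antibody quantified product after a 2 h room-temperature reaction containing 500 nM biotinylated H3K9 peptide, 20 µM SAM and 20 nM enzyme, which had been preincubated 15 min with compound.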
TDP1 block – inhibitors of human tyrosyl-DNA phosphodiesterase TDP1; Q9NUW8; recombinant TDP1, AlphaScreen DNA substrate cleavage; Potency, µM (series often up to 130 µM), for the others: at the top dose activity change, negative = inhibition, usual class: inhibitors; 350,000 tested, 0.28% active; AID 485290; also: % is scaled to controls: 0 for no effect and ±100 for the full control effect; nearly all actives have a fitted effect of over 40% in size
Target sequence (Q9NUW8 whole entry, looked up): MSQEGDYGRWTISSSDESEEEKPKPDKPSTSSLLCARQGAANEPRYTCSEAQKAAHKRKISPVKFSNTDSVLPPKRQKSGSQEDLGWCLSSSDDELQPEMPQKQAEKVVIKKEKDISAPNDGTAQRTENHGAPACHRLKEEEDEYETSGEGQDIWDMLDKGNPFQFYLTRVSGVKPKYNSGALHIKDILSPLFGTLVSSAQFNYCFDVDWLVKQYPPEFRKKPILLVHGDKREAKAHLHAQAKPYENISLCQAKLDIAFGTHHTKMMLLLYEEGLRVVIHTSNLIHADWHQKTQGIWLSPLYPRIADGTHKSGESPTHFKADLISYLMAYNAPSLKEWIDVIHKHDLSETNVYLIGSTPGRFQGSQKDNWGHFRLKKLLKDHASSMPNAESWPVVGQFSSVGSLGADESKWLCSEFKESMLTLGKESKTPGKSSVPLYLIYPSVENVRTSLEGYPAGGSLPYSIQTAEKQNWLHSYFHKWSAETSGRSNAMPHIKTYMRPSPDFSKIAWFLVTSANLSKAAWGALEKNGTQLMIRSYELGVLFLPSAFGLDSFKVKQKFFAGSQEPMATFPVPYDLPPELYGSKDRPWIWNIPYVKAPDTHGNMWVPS
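Here, a 5' biotin and 3' phosphotyrosine-FITC DNA oligonucleotide reports Tdp1 activity: intact substrate bridges AlphaScreen beads, while cleavage leaves a 3' phosphate and drops signal. All incubations at room temperature.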
An asterisk follows results filed as active; u = inconclusive; x = no result given; [ ] = another dose, or the depositor's remark. Calls follow the shape of the dose curve; as a rule, active = well fitted curve in the direction sought with a large enough effect; inconclusive = small, poorly fitted or top-dose-only effect, or another doubt; inactive = no such curve, though single readings can be large; an effect the other way counts as inactive or inconclusive. Potency is read from the fitted curve at half-maximal effect.

SMILES	BAZ2B block	Sfp inh	JMJD2A Tudor	HP1b chromo inh	G9a inh	TDP1 block
CC(=O)Nc1ccc(S(=O)(=O)Nc2nnc(C(C)C)s2)cc1	u	-3%	-33%	-2%	25µM*	4%
CC[C@@]1(C(=O)OC)N[C@H](CN(C)S(=O)(=O)c2ccc(OC(F)(F)F)cc2)[C@@H]2C(=O)N(C)C(=O)[C@@H]21	x	x	-6%	46%	x	-1%
N#CC1=C(N)OC2=C(C(=O)CC(c3ccco3)C2)C1c1ccc(OCc2c(F)cccc2Cl)cc1 (stereo not drawn)	71µM*	-25%	u	-15%	-8%[0.501 µM]	8%
Cc1cccc(NC(=O)CCc2c(C)nc3c(c(C)nn3C(C)(C)C)c2C)c1C	5%	x	-14%	17%	15%[59 µM]	5%
CC12CCC(=O)N1C(C(=O)NCCN1C(=O)S/C(=C\c3ccccc3Cl)C1=O)CS2 (stereo not drawn)	-1%	x	-19%	21%	-3%[12.7 µM]	2%
COc1ccccc1Nc1c2c(nc3ccc(NC(=O)c4ccccc4F)cc13)CCCC2	u	x	u	0%	u	12%
CCCc1sc(N/N=C/c2ccccn2)nc1-c1ccc(F)cc1	u	-10%	45µM*	-20%	-46%[59 µM]	4%[56.1 µM]
CCOC(=O)N1CCc2c(sc(NCc3cc(OC)ccc3OC)c2C(=O)Nc2cc(OC)ccc2OC)C1	32µM*	x	u	-7%	7.1µM*	9%
O=C1CC(/C=C/c2ccccn2)=Nc2ccccc2N1	u	-35%	45µM*	-15%	45µM*	5%
CN1CCN(C(=O)C2CCCN(S(=O)(=O)c3ccccc3)C2)CC1 (stereo not drawn)	u	u	20µM*	-16%	x	0%
Cc1cc(C)c2nc(NC(=O)c3ccc(S(=O)(=O)N4CCCC4)cc3)sc2c1	0%	x	-14%	17%[57 µM]	12%[59 µM]	0%
N#C/C(=N\Nc1ccc(S(=O)(=O)N2CCCCCC2)cc1)C(N)=S	-38%	u	u	u	2µM*	5%
COc1ccc([C@@H]2CC(=O)c3c(O)cc(O[C@H]4O[C@@H](CO[C@H]5O[C@@H](C)[C@@H](O)[C@@H](O)[C@@H]5O)[C@@H](O)[C@@H](O)[C@@H]4O)cc3O2)cc1O	x	21%	x	x	48%[21.5 µM]	2%[56.1 µM]
Cc1ccccc1-n1nc2c(c1NC(=O)c1ccc(Br)o1)CSC2	-37%	u	u	-5%	45µM*	-2%
COc1ccc(CNCc2ccc3c(c2)OCO3)c(OC)c1OC	-31%	-15%	0.79µM*	u	45µM*	4%
O=C(COC(=O)c1ccc(Cl)cc1[N+](=O)[O-])NCc1ccco1	x	x	-29%	9%	x	0%
CCC1CCCCN1S(=O)(=O)c1ccc(C(=O)Nc2nnc(C3CC3)o2)cc1 (stereo not drawn)	50µM*	14%	-17%	50%	x	3%
COc1ccccc1/C=C/C=N/N1CCN(Cc2cccc3ccccc23)CC1	32µM*	8%	11µM*	u	u	11%
COc1cc(C(c2oc(CO)cc(=O)c2O)c2oc(CO)cc(=O)c2O)cc(OC)c1OC	50µM*	-25%	u	55%	11µM*	4%
C=CCN1C(=O)/C(=C\C(C)=C\c2ccccc2)SC1=S	u	11%	u	u	24%[0.501 µM]	x
O=C(c1nc2ccc(Cl)cn2c1CN1CCC[C@H]1CO)N1CCCCCCC1	-22%	-5%	-12%	47%	u	1%
O=[N+]([O-])c1ccccc1CN1CCN(S(=O)(=O)c2ccccc2)CC1	x	x	20µM*	u	x	x
CC(=O)Nc1ccc(C2C(=O)c3ccccc3C2=O)cc1	-36%	3%	-25%	-17%	50µM*	x
O=C(CCn1c(=S)[nH]c2ccccc2c1=O)NCCCN1CCOCC1	0%	-9%	u	22%	x	2%
O=C(CSc1nc2ccccc2n1-c1ccccc1)Nc1ncc(Cl)cc1Cl	-18%	10%	-16%	14%	2%[59 µM]	3%
SMILES	BAZ2B block	Sfp inh	JMJD2A Tudor	HP1b chromo inh	G9a inh	TDP1 block
N#Cc1cc(Sc2ccccn2)c([N+](=O)[O-])cc1C#N	-3%	56µM*	-4%	24%	9%	6%
CCSc1ncc(Cl)c(C(=O)Nc2sc3c(c2C(=O)NCc2cccnc2)CCCC3)n1	5%	-14%	100µM*	10%	26%[59 µM]	5%
COc1ccc(CNC(=O)CN2C(=O)COc3ccc(S(=O)(=O)Nc4ccccc4)cc32)cc1	-16%	x	-20%	-10%	-27%[59 µM]	0%
CN(C)c1ccc(/C=N/c2cc(-c3ccccc3)nn2-c2ccccc2)cc1	10µM*	4%	u	-23%	u	6%
COc1ccccc1N1CCN(C(=O)c2ccc3[nH]c(C)c(C)c3c2)CC1	u	-4%	u	-23%[57 µM]	40µM*	8%
Cc1ccc(-c2nc(CCNC(=O)C(=O)Nc3ccc(C)cc3C)cs2)cc1	6%	x	-6%	11%[57 µM]	7%[59 µM]	0%
CCOC(=O)c1ccc(N2CSC3=C(C#N)C(c4cccs4)CC(=O)N3C2)cc1 (stereo not drawn)	45µM*	11µM*	28µM*	u	5.6µM*	9%
Cc1ccc(CN2CCSc3ccc(C(=O)N4CCOCC4)cc32)cc1	u	-9%	-28%	23%	u	8%
CN(Cc1nccs1)C(=O)CC1C(=O)NCCN1Cc1ccc(-c2ccccc2)cc1 (stereo not drawn)	-35%	45µM*	u	-1%	u	3%
Cc1ccc(-c2nc3ccccn3c2Nc2ccccc2)o1	-31%	20µM*	-8%	12%	50µM*	3%
CCOC(=O)C1=C(C)NC(=O)NC1c1ccc(-c2ccccc2F)o1 (stereo not drawn)	1%	8%	-35%	23%	-11%[59 µM]	5%
O=C1OC(c2ccccc2)/C(=C(/O)c2ccc(Cl)cc2)C1=O (stereo not drawn)	u	8%	25µM*	-6%	-4%[12.7 µM]	-10%
O=C1C=C(c2ccc(C(=O)O)cc2)C[C@@H](c2ccc3c(c2)OCO3)C1	50µM*	x	79µM*	1%	2%[0.501 µM]	-18%
O=C(OC1CCOC1=O)c1ccc(Cl)c(S(=O)(=O)N2CCOCC2)c1 (stereo not drawn)	u	x	-14%	15%	-1%[12.7 µM]	28µM*
[O-]/C(=C(\C(=S)Nc1cccc2ccccc12)[n+]1ccccc1)c1ccc(OC(F)F)cc1	35µM*	45µM*	-29%[57.1 µM]	-24%	45µM*	3%
CCN(C(=O)c1coc(=O)c(Br)c1)c1ccc2c(c1)OCO2	50µM*	45µM*	50µM*	-26%	20µM*	0%
Cc1ccc(S(=O)(=O)Nc2ccncc2)c(C)c1	-3%	6%	89µM*	3%	-92%	x
COc1ccc(/C=N/NC(=O)c2cccc(NC(=O)c3ccc(F)cc3)c2)c(C(=O)O)c1OC	-8%	0%	-22%	13%	-28%	50µM*
COc1ccc(N2CCN(C(=O)c3cccnc3SCc3cccc(Br)c3)CC2)cc1	u	7%	22µM*	u	13µM*	7%
Cc1ccc(-c2nnc(SCC(=O)CC(=O)Nc3ccccc3)n2C)cc1	-4%	28%	-13%[57.1 µM]	57%	-21%[59 µM]	0%
CN1CCC/C1=C/C=C1\SC(=S)NC1=O	u	28µM*	-30%	-15%	10µM*	-8%
CN(Cc1ccccc1)C(=O)COC(=O)/C=C/c1ccco1	x	35µM*	u	u	35µM*	40µM*
